Test results published in the supplement of paper PMC8728848.
Only a selection was taken, and the strongest signals are over-represented in it overall.

Experiments:
Assay in all cases: glycan array binding signal (z-score within array); higher = stronger binding
Conditions in all cases: glycan notation: IUPAC condensed, linker removed
Gal6P(b1-4)GlcNAc = molecular target: Gal6P(b1-4)GlcNAc
In short: (§1)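 Glycan array data were curated from 3228 arrays in the Consortium for Functional Glycomics database and kept only where the protein sequence was available. Glycan names were converted to IUPAC-condensed notation, and columns mapping to the same glycan were averaged. The binding signal is a within-array Z-score, averaged across arrays of the same protein sequence at different concentrations or buffers and across linkers. Negative Z-scores can be read as non-binding.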

GalNAc4S6S(b1-4)GlcNAc = molecular target: GalNAc4S6S(b1-4)GlcNAc
In short: as §1

[1] = molecular target: GlcNAc(b1-2)[GlcNAc(b1-4)]Man(a1-3)[GlcNAc(b1-4)][GlcNAc(b1-2)[GlcNAc(b1-6)]Man(a1-6)]Man(b1-4)GlcNAc(b1-4)[Fuc(a1-6)]GlcNAc
In short: as §1

[2] = molecular target: GlcNAc(b1-3)Gal(b1-4)GlcNAc(b1-3)Gal(b1-4)GlcNAc(b1-3)Gal(b1-4)GlcNAc(b1-3)Gal(b1-4)GlcNAc(b1-2)[GlcNAc(b1-3)Gal(b1-4)GlcNAc(b1-3)Gal(b1-4)GlcNAc(b1-3)Gal(b1-4)GlcNAc(b1-3)Gal(b1-4)GlcNAc(b1-6)]Man(a1-6)[GlcNAc(b1-3)Gal(b1-4)GlcNAc(b1-3)Gal(b1-4)GlcNAc(b1-3)Gal(b1-4)GlcNAc(b1-3)Gal(b1-4)GlcNAc(b1-2)Man(a1-3)]Man(b1-4)GlcNAc(b1-4)[Fuc(a1-6)]GlcNAc
In short: as §1

[3] = molecular target: GlcNAc(b1-3)Gal(b1-4)GlcNAc(b1-6)[GlcNAc(b1-3)]Gal(b1-4)GlcNAc
In short: as §1

[4] = molecular target: GlcNAc(b1-4)Gal(b1-4)GlcNAc
In short: as §1

[5] = molecular target: GlcNAc(b1-4)GlcNAc(b1-4)GlcNAc(b1-4)GlcNAc(b1-4)GlcNAc
In short: as §1

[6] = molecular target: GlcNAc(b1-4)GlcNAc(b1-4)GlcNAc(b1-4)GlcNAc(b1-4)GlcNAc(b1-4)GlcNAc
In short: as §1

GlcNAc(b1-6)GalNAc = molecular target: GlcNAc(b1-6)GalNAc
In short: as §1

[7] = molecular target: Man(a1-2)Man(a1-2)Man(a1-3)Man
In short: as §1

Man(a1-3)[Man(a1-6)]Man = molecular target: Man(a1-3)[Man(a1-6)]Man
In short: as §1

[8] = molecular target: Neu5Ac(a2-3)Gal(b1-3)GalNAc(b1-3)Gal(a1-4)Gal(b1-4)Glc
In short: as §1

[9] = molecular target: Neu5Ac(a2-3)Gal(b1-3)[Fuc(a1-4)]GlcNAc(b1-3)Gal(b1-3)[Fuc(a1-4)]GlcNAc
In short: as §1

Neu5Ac(a2-6)Gal(b1-4)Glc = molecular target: Neu5Ac(a2-6)Gal(b1-4)Glc
In short: as §1

[10] = molecular target: Neu5Ac(a2-6)Gal(b1-4)GlcNAc
In short: as §1

[11] = molecular target: Neu5Ac(a2-6)Gal(b1-4)GlcNAc(b1-2)Man(a1-3)Man(b1-4)GlcNAc(b1-4)GlcNAc
In short: as §1

[12] = molecular target: Neu5Ac(a2-6)Gal(b1-4)GlcNAc(b1-2)Man(a1-3)[GlcNAc(b1-2)Man(a1-6)]Man(b1-4)GlcNAc(b1-4)GlcNAc
In short: as §1

[13] = molecular target: Neu5Ac(a2-6)Gal(b1-4)GlcNAc(b1-3)Gal(b1-4)GlcNAc(b1-3)[Neu5Ac(a2-6)Gal(b1-4)GlcNAc(b1-3)Gal(b1-4)GlcNAc(b1-6)]GalNAc
In short: as §1

Neu5Ac(b2-6)GalNAc = molecular target: Neu5Ac(b2-6)GalNAc
In short: as §1

[14] = molecular target: Neu5Gc(a2-6)Gal(b1-4)GlcNAc
In short: as §1

B1: PX9937I-bfa-538-26-538 (Bacteroides fragilis) (protein)
chain: DKLDLSPIDYYGSGSYWKTEAQATAYIDGIHKHLRDAAWQHTITFGELRGGRFITGASSDGMGVSNGDIILQNFDETHTGVSKFGDLFGRITNLNLFIARVTDATYLSDEMKNFYLGEVYGLRAFYYFDLYRIYGGVPLRLTADVVEGVIDPNKLYMARSTPKEVMTQIKSDLNKSMEYFGNMNDFDPYKRGKKVYWSKAATECLMGEVYLWTSKVTTGDDVANPADLTIAKTHLESVLNNYNLKMLDDFSQVFNAKNKANDEIIFAIRFLEGEATNSNGTFTYNVGTGSTKNRYQANGEVFGDALDIQNTGNQTYEYNKAVYQNFDDADTRKEATFIASYNKDGKTGELSLYGTHVRKNIGYVNAQGARVYCGDYIFYRLPWVYLTLAEIANMEGDNAAVAKYINLVRKRAYGNAWDETLYAYPETADFTTNELAILHEKDKEFIQEGQRWWDLRRMTLTKGGTPLVFCKEGSLLGDAPILNKSTEAHKLLWPIEKTMLNKDPALEQTPGYK
glycan array binding signal (z-score) (Gal6P(b1-4)GlcNAc): -0.37
glycan array binding signal (z-score) (GalNAc4S6S(b1-4)GlcNAc): -0.708
glycan array binding signal (z-score) [1]: -0.615
glycan array binding signal (z-score) [2]: 0.041
glycan array binding signal (z-score) [3]: -0.068
glycan array binding signal (z-score) [4]: 1.65
glycan array binding signal (z-score) [5]: 1.25
glycan array binding signal (z-score) [6]: -0.198
glycan array binding signal (z-score) (GlcNAc(b1-6)GalNAc): 0.252
glycan array binding signal (z-score) [7]: 0.241
glycan array binding signal (z-score) (Man(a1-3)[Man(a1-6)]Man): 0.95
glycan array binding signal (z-score) [8]: -1
glycan array binding signal (z-score) [9]: -1.26
glycan array binding signal (z-score) (Neu5Ac(a2-6)Gal(b1-4)Glc): -0.274
glycan array binding signal (z-score) [10]: -0.419
glycan array binding signal (z-score) [11]: 3.63
glycan array binding signal (z-score) [12]: -0.591
glycan array binding signal (z-score) [13]: -0.643
glycan array binding signal (z-score) (Neu5Ac(b2-6)GalNAc): -0.386
glycan array binding signal (z-score) [14]: -0.339
